The values that follow come from PubChem BioAssay (NCATS).

SMILES strings stand for the structures. Several values for one entry are separate records, joined by “and”; a condition that tells them apart may be missing. Identical values can stand only once. Values without a mark were called inactive. Records with an inconclusive call do not appear. The source holds several records for some structures; these can differ, active in one and inactive in another. Activity calls are given as the source filed them. Unless noted, calls come from the whole dose curve; as a rule, active = well fitted curve in the direction sought with a large enough effect; inconclusive = small, poorly fitted or top-dose-only effect, or another doubt; inactive = no such curve, though single readings can be large; an effect the other way counts as inactive or inconclusive.

One assay deals with MKL-2. The assay can be described thus: qHTS assay to identify novel small-molecules to repurpose for Merkel cell carcinoma treatment (AID 1296009). Note: nearly all actives have a fitted effect of over 60% in size. Note: potency is the fitted concentration of half-maximal effect. As to conditions: MCC and control cell lines, CellTiter-Glo viability, 72 h; series mostly up to 46 µM. In outline: (§1)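 Cells were treated for 72 hr at 37 degree celsius with compounds in 8- or 11-point dose response. Viability was read by CellTiter-Glo luminescence, normalized to no-cell (cytotoxicity) and DMSO controls.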

A further assay concerns NIH3T3. Described as above. The following applies: MCC and control cell lines, CellTiter-Glo viability, 72 h; series mostly up to 44.8 µM. In outline:
as §1
For orientation: ATP-based viability assays read luminescence as a measure of living cells.

A further assay relates to UISO. The assay is described as above. As to conditions: MCC and control cell lines, CellTiter-Glo viability, 72 h; series mostly up to 46 µM. Summed up: as §1
A further assay has as its system WaGa. Described as above. The following applies: MCC and control cell lines, CellTiter-Glo viability, 72 h; series mostly up to 46 µM. Summed up:
as §1

Another assay has as its system C33A. The assay can be described thus: Primary qHTS to identify gynecologic anti-cancer compounds using libraries of approved drugs and bioactive compounds (AID 1345084). Note: % is set by controls: 0 for no effect and ±100 for the full control effect; nearly all actives have a fitted effect of over 55% in size. The following applies: Gynecologic cancer cell panel viability, ATPlite luminescence, 48 h; series mostly up to 57.5 µM. In outline:
(§2)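 Luminescence from the ATPlite ATP-monitoring reagent indicates viable cell number; lower signal means cytotoxicity. Cells received compound 16 h after seeding and were exposed for 48 h across five concentrations.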
For orientation: Quantitative high-throughput screening tests each substance at several concentrations.

For the next assay, the system named is CASKI. The assay is described as above. The following applies: Gynecologic cancer cell panel viability, ATPlite luminescence, 48 h; series mostly up to 57.5 µM. In outline:
as §2

The subject of the next assay is Es-2. The description is as above. As to conditions: Gynecologic cancer cell panel viability, ATPlite luminescence, 48 h; series mostly up to 57.5 µM. Summed up: as §2
The next assay deals with HeLa. The assay is described as above. As to conditions: Gynecologic cancer cell panel viability, ATPlite luminescence, 48 h; series mostly up to 57.5 µM. Summed up:
as §2

In a further assay the test system is Hek293T. The assay is described as above. The following applies: Gynecologic cancer cell panel viability, ATPlite luminescence, 48 h, control line for the selectivity index; series mostly up to 57.5 µM. Summed up:
as §2

For the next assay, the system named is JEG-3. The assay is described as above. As to conditions: Gynecologic cancer cell panel viability, ATPlite luminescence, 48 h; series mostly up to 57.5 µM. Summed up:
as §2

For the next assay, the system named is OV90. The assay is described as above. The following applies: Gynecologic cancer cell panel viability, ATPlite luminescence, 48 h; series mostly up to 57.5 µM. Summed up:
as §2

In the next assay the test system is PA-1. Described as above. As to conditions: Gynecologic cancer cell panel viability, ATPlite luminescence, 48 h; series mostly up to 57.5 µM. Summed up:
as §2

For the next assay, the system named is SKOV3. The assay is described as above. As to conditions: Gynecologic cancer cell panel viability, ATPlite luminescence, 48 h; series mostly up to 57.5 µM. Summed up: as §2
A further assay deals with Tov-21-G. The description is as above. As to conditions: Gynecologic cancer cell panel viability, ATPlite luminescence, 48 h; series mostly up to 57.5 µM. In outline: as §2
The subject of another assay is Tov112D. The description is as above. The following applies: Gynecologic cancer cell panel viability, ATPlite luminescence, 48 h; series mostly up to 57.5 µM. Summed up:
as §2

Assay [1] in a line: Drug repurposing screens with cells derived from glioblastoma tumor samples (AID 1345199). For activity, negative = cell killing: % is set by controls: 0 for no effect and ±100 for the full control effect. Note: nearly all actives have a fitted effect of over 40% in size. Note: potency is the fitted concentration of half-maximal effect. As to conditions: GBM patient neurospheres viability, ATP luminescence, 48 h. In outline: (§3)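 Four patient lines of CD133+ GBM neurospheres were screened at several concentrations; hits were retested in those lines plus three slower-growing GBM lines, using 48-hour treatment and ATP-based viability.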

The target of assay [2] is Nuclear receptor subfamily 1 group I member 2 (Rattus norvegicus) (UniProt Q9R1A7). The assay is described as follows: qHTS assay for small molecule activators of the rat pregnane X receptor (rPXR) signaling pathway (AID 651751; call rule not given here; note: 0% is about no effect). As to conditions: rPXR reporter cells, luciferase (One-Glo), 24 h.
For a further assay, the system named is CAOV3. The assay is described as follows: Primary qHTS to identify gynecologic anti-cancer compounds using libraries of approved drugs and bioactive compounds (AID 1345084). Note: % is set by controls: 0 for no effect and ±100 for the full control effect; nearly all actives have a fitted effect of over 55% in size. As to conditions: Gynecologic cancer cell panel viability, ATPlite luminescence, 48 h; series mostly up to 57.5 µM. Summed up:
as §2

The next assay deals with astro. The assay can be described thus: Drug repurposing screens with cells derived from glioblastoma tumor samples (AID 1345199). For activity, negative = cell killing: % is set by controls: 0 for no effect and ±100 for the full control effect. Note: nearly all actives have a fitted effect of over 40% in size. Note: potency is the fitted concentration of half-maximal effect. The following applies: viability, ATP luminescence, 48 h; series mostly up to 45.9 µM. Summed up: as §3
Where [3] appears, read: at 45.9 µM (top of the series), tumour line B.
Setting [4] is: at 45.9 µM (top of the series), tumour line D.
Setting [5] is: at 46 µM (top of the series), tumour line A.
Setting [6] is: at 46.1 µM (top of the series), tumour line C.

Nuclear receptor subfamily 1 group I member 2 (Rattus norvegicus), sequence (Q9R1A7 whole entry, looked up): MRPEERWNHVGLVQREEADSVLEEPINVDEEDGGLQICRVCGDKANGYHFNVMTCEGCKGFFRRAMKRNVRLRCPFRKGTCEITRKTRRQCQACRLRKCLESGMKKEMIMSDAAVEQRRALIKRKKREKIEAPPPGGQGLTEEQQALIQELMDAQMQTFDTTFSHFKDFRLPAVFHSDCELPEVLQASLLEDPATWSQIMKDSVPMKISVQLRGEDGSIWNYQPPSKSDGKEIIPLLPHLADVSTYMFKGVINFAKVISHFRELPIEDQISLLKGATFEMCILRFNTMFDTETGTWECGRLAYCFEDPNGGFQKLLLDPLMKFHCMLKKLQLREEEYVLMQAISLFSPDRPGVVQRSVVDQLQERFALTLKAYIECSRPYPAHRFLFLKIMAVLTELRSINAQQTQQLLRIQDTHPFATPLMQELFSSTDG

For the compound `CN(C)C(=O)C(CCN1CCC(O)(c2ccc(Cl)cc2)CC1)(c1ccccc1)c1ccccc1`, in the assay on MKL-2, the Potency is 18.7 µM (active).
For `CC(C)(Oc1ccc(C2CC2(Cl)Cl)cc1)C(=O)O` (stereo unspecified), the Potency entry in the assay on MKL-2, with UISO, in the assay with WaGa, with C33A, in the assay on CASKI and in the assay on Es-2 was “inactive” in each case. Further, the Potency entry in the assay on HeLa, in the assay with Hek293T, in the assay with JEG-3, in the assay on OV90, in the assay on PA-1 and in the assay on SKOV3 was “inactive” in each case. Further, the Potency result in the assay on Tov-21-G and in the assay on Tov112D was “inactive” in each case. Moreover, the outcome with NIH3T3 was inactive. In addition, the activity, negative = cell killing is -9.51% in assay [1] (setting [3]), -16.1% in assay [1] (setting [4]), -29.3% in assay [1] (setting [5]) and 6.66% in assay [1] (setting [6]). Moreover, in assay [2], the max response was 27.5%.
Turning to `CN(C)CCOC(c1ccccc1)c1ccccc1`, the Potency entry in the assay on MKL-2, with UISO, with WaGa, in the assay on C33A, in the assay with CAOV3 and with CASKI was “inactive” each time. Further, the Potency result in the assay on Es-2, with HeLa, with Hek293T, in the assay with JEG-3, in the assay on OV90 and in the assay with PA-1 was “inactive” each time. The Potency result with SKOV3, in the assay with Tov-21-G and with Tov112D was “inactive” each time. Further, the call in the assay with NIH3T3 was inactive. Moreover, the activity, negative = cell killing in [1] (setting [3]) was 0.893%; in assay [1] (setting [4]), 1.4%; in assay [1] (setting [6]) it was 1.73% and -22.4%. In addition, the Potency in [1] (tumour line A) was 22.4 µM (active) and 12.6 µM (active). For the same compound, the max response in assay [2] was 2.67%.
For the compound `CC(=O)OCC(CCn1cnc2cnc(N)nc21)COC(C)=O`, the Potency entry in the assay on MKL-2, in the assay on UISO, in the assay with WaGa, in the assay with C33A, with CASKI and in the assay on Es-2 was “inactive” in each case. Besides, the Potency result with HeLa, in the assay with Hek293T, with JEG-3, with OV90, in the assay with PA-1 and with SKOV3 was “inactive” throughout. Moreover, the Potency result with Tov-21-G, in the assay on Tov112D and in the assay on astro was “inactive” each time. In the assay with NIH3T3, the compound was called inactive. In addition, the activity, negative = cell killing was -16.1% in assay [1] (setting [3]), -3.4% in assay [1] (setting [4]), -17.2% in assay [1] (setting [5]) and -0.294% in assay [1] (setting [6]).
In the case of `CC(C)Cc1ccc(C(C)C(=O)O)cc1` (stereo unspecified), the Potency result in the assay with MKL-2, with UISO, with WaGa, in the assay on C33A, with CASKI and with Es-2 was “inactive” each time. Moreover, the Potency result in the assay with HeLa, in the assay with Hek293T, in the assay with JEG-3, in the assay with OV90, in the assay on PA-1 and with Tov-21-G was “inactive” each time. Further, in the assay on Tov112D, the Potency result was “inactive”. Moreover, the outcome with NIH3T3 was “inactive [at 17.4 µM]”. Further, the activity, negative = cell killing in assay [1] (setting [3]) is -11.8%; in assay [1] (setting [4]) it was -6.13%; in [1] (setting [5]), -21.1%; in [1] (setting [6]), -7.76%.
`COc1ccc2[nH]cc(CCNC(C)=O)c2c1`: the Potency entry in the assay with MKL-2, with UISO, in the assay with WaGa, in the assay on C33A, in the assay with CAOV3 and in the assay with CASKI was “inactive” throughout. Further, the Potency entry with Es-2, in the assay with HeLa, in the assay on Hek293T, in the assay with JEG-3, with OV90 and in the assay on PA-1 was “inactive” each time. For the same compound, the Potency entry in the assay with SKOV3, in the assay with Tov-21-G and in the assay on Tov112D was “inactive” each time. For the same compound, the compound was classed as inactive in the assay on NIH3T3. Also, the activity, negative = cell killing in [1] (setting [3]) was -3.86%; in [1] (setting [4]), 3.96%; in assay [1] (setting [5]), -18.9%; in assay [1] (setting [6]) it was -11.3%. Also, the max response in assay [2] is 3.19% and 0.0273% and 3.25%.
